Results reported in PubChem BioAssay (NCI).
About 79,000 compounds went through this panel and 15% of them were active in at least one assay; those are over-represented in the sample as a whole. A number with no mark means an inactive call. Calls of active or inactive are those of the source. Cut-off read from the data, not from the text of the source: active = growth inhibition above about 70%; inactive = the rest.

What was measured:
[1] = NCI Yeast Anticancer Drug Screen. Data for the rad50 strain (AID 155);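 note: 0% = growth of vehicle-only cultures of the same strain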; settings: S. cerevisiae rad50 strain growth inhibition, hits give high values
Summary of the method: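 Relative growth inhibition (compound vs vehicle) was measured in yeast with a defined repair-gene alteration.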

[2] = NCI Yeast Anticancer Drug Screen. Data for the mec2-1 strain (AID 157); settings: S. cerevisiae mec2-1 strain, hits give high values
Summary of the method: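 Mutant yeast (mec2-1) grown with compound; growth inhibition relative to vehicle control reported.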

[3] = NCI Yeast Anticancer Drug Screen. Data for the sgs1 mgt1 strain (AID 161);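 note: 0% = growth of cultures given vehicle only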; settings: S. cerevisiae sgs1 mgt1 strain, hits give high values
Summary of the method: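 Growth of a repair-deficient yeast mutant was monitored after compound treatment and expressed as inhibition relative to vehicle-treated cultures.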

[4] = NCI Yeast Anticancer Drug Screen. Data for the cln2 rad14 strain (AID 165);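 note: 0% = growth equal to vehicle treated cultures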; settings: S. cerevisiae cln2 rad14 strain, hits give high values
Summary of the method: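 Readout is yeast growth inhibition versus vehicle-treated controls, using a strain with cln2 and rad14 alterations exposed to compound.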

[5] = NCI Yeast Anticancer Drug Screen. Data for the bub3 strain (AID 167); settings: S. cerevisiae bub3 mutant strain, hits give high values
Summary of the method: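 Screening used yeast with an engineered genetic alteration affecting cell cycle control. Compound-exposed cultures were compared with vehicle cultures, and reduced growth was taken as inhibition.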

[6] = NCI Yeast Anticancer Drug Screen. Data for the mlh1 rad18 strain (AID 175); settings: S. cerevisiae mlh1 rad18 strain growth inhibition, hits give high values
Summary of the method: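 Genetically defined yeast (DNA repair-deficient) exposed to compounds; growth inhibition determined relative to vehicle.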

[7] = at 5.0 µM (retest, dose inferred, filed as 0.5)
[8] = at 50.0 µM (retest, dose inferred, filed as 5.0)

Structure (SMILES) | growth inhibition [1, 7] | growth inhibition [1, 8] | growth inhibition ([1]; at 50.0 µM) | growth inhibition [2, 7] | growth inhibition [2, 8] | growth inhibition ([2]; at 50.0 µM) | growth inhibition [3, 7] | growth inhibition [3, 8] | growth inhibition ([3]; at 50.0 µM) | growth inhibition [4, 7] | growth inhibition [4, 8] | growth inhibition ([4]; at 50.0 µM) | growth inhibition [5, 7] | growth inhibition [5, 8] | growth inhibition ([5]; at 50.0 µM) | growth inhibition [6, 7] | growth inhibition [6, 8] | growth inhibition ([6]; at 50.0 µM)
CC(=O)Oc1c(Br)cc(Br)cc1Br | 4% | -4% | 9.35% | -5% | -34% | 6.7% | 10% | 4% | 4.5% | 2% | -2% | 1.2% | 10% | 6% | 9.1% | 13% | 20% | 0.9%
C/C(=N\O)c1ccc2c3c(ccc([N+](=O)[O-])c13)CC2 | -2% | 9% | 13.2% | -9% | 7% | 29.2% | -9% | -2% | -6.4% | 0% | -5% | 34.9% | 0% | 7% | 85.2% (active) | 8% | 30% | 88.5% (active)
OCCOc1ccc2ccccc2c1-c1c(OCCOc2ccc3ccccc3c2-c2c(OCCO)ccc3ccccc23)ccc2ccccc12 | 0% | 22% | 36.1% | -3% | 13% | 21.5% | 1% | 29% | 36.9% | 6% | 33% | 11.7% | -2% | 14% | 24.6% | 3% | 27% | 26.4%
COc1cc2c(cc1OC)c1c(OC)c(OC)cc3c1c1c2sc(=S)n1CC3 | 4% | 59% | 93% (active) | 14% | 46% | 96.9% (active) | 11% | 55% | 96.1% (active) | 5% | 14% | 93.8% (active) | 4% | 33% | 95.4% (active) | 5% | 53% | 99% (active)
FC(F)(F)c1ccc(-c2ccc(OCCN3CCCC3)cc2)cc1 | 30% | 50% | 98.6% (active) | 13% | 50% | 99.5% (active) | 25% | 88% (active) | 99.4% (active) | 28% | 40% | 99.1% (active) | 26% | 62% | 99.4% (active) | 29% | 68% | 99.3% (active)
CCOC(=O)C(=NNc1ccccc1)C(=O)OCC | 2% | 50% | 42.4% | -3% | 2% | 33.2% | -4% | 16% | 42.5% | -1% | 4% | -14.6% | -1% | 27% | 46.9% | 1% | 25% | 62.9%
O=c1oc2ccccc2c(O)c1/C=N/C(=S)Nc1ccccc1 | 13% | 93% (active) | 71% (active) | -3% | 87% (active) | 34.5% | 6% | 88% (active) | 18.5% | 0% | 32% | 20.8% | 12% | 92% (active) | 46.9% | 9% | 97% (active) | 76% (active)
CC1(C)CCCC12C=NCC2 (configuration not stated) | 2% | 16% | 17.8% | -2% | 18% | -1.15% | -1% | 11% | 31.9% | 1% | 1% | -3.95% | 2% | 10% | 43.1% | -28% | 27% | 22.9%
O=C1C=CC(=O)c2cc(Sc3ccccc3)c(=O)ccc21 | 16% | 37% | 81.2% (active) | 29% | 38% | 42.2% | 25% | 98% (active) | 71.7% (active) | 33% | 72% (active) | 39.4% | 30% | 98% (active) | 37% | 33% | 37% | 87% (active)
